Experimental data taken from ChEMBL document CHEMBL3988442, “University of Dundee, Small-Polar-MMV Screening Library” (2021).
The campaign covered roughly 48,000 compounds. About 13,000 (27%) showed an effect of 50% or more. The list shows a part of the results.

system: Wolbachia pipientis; test: Anti-Wolbachia Cell-Based Screen; type: functional; design: scale not given: in the data most compounds retested in dose-response had high values; details: 5 µM

Compound | Percent Effect [%]
CCn1ccnc1CN1CCN(C(C)C)CC1C (configuration not stated) | -27.31
O=C(O)C(F)(F)F.O=C(O)C(F)(F)F.c1cncc(OC[C@]23COC[C@H]2CN(Cc2cccs2)C3)c1 | -9.167
CCN1C[C@H]2[C@@H](C1)N(c1ncc(F)cn1)CC[C@H]2OC.O=C(O)C(F)(F)F.O=C(O)C(F)(F)F | 2.548
O=C(O)C(F)(F)F.c1ccc(NC[C@@H]2CCC[C@@H]3CN(Cc4nccs4)C[C@@H]32)nc1 | -15.69
O=C(NCC1CC1)[C@H]1C[C@@H]2[C@@H](C1)OCCN2Cc1cccnc1.O=C(O)C(F)(F)F.O=C(O)C(F)(F)F | 13.71
COc1cccc(Cn2cc(C3=CCN(CCO)CC3)cn2)c1 | 104.2
Cc1ccccc1-n1nc(C)c(CN(C)C(C)Cc2ccccn2)c1C.O=C(O)CC(O)(CC(=O)O)C(=O)O (configuration not stated) | 108.5
O=C(Cc1cccs1)N1C[C@@H]2OCCN(CC3CCCO3)[C@@H]2C1.O=C(O)C(F)(F)F (some centres not stated) | -0.9645
COc1ccc(-c2ccccc2CCN)c(OC)c1 | 16.22
Cc1nc(C2(NCc3cc(C#N)ccc3F)CCCCC2)no1 | 11.5
COc1ccc(CN2C[C@H]3CN(c4cncnc4)C(=O)[C@H]3C2)cc1.O=C(O)C(F)(F)F | -6.592
Cl.O=C(N1CCOCC1)N1CCC2(CCNC2)C1 (configuration not stated) | -12.19
CCOCC(O)CN1CCN(C(=O)Cc2ccccc2C)CC1 (configuration not stated) | -8.235
COc1cccc(C2=CCN(CCN3CCCC3=O)CC2)c1 | -10.09
c1cc(NC2CC3(CCN(Cc4cscn4)C3)C2)ncn1 (configuration not stated) | 101.6
Cc1nc(O)cc(CN2CC=C(c3cnn(C(C)(C)C)c3)CC2)n1 | 6.105
Fc1cnc(N2CCO[C@H]3CN(CC4CCOC4)C[C@H]32)nc1 (some centres not stated) | 71.68
COC(=O)CCC(=O)NC(C)Cc1ccccc1Br (configuration not stated) | 5.861
Cn1cc(N2C[C@@H]3CN(Cc4ccccn4)C[C@@H]3C2=O)cn1.O=C(O)C(F)(F)F.O=C(O)C(F)(F)F | -17.49
CCS(=O)(=O)N1CCc2c(CN3CCOCC3)cncc2C1.Cl.Cl | 105.6
CN1C(Cn2cccn2)C[C@@H]2CN(Cc3cccnc3)CC[C@@H]21.O=C(O)C(F)(F)F.O=C(O)C(F)(F)F.O=C(O)C(F)(F)F.O=C(O)C(F)(F)F (some centres not stated) | 103.4
O=C(O)C(F)(F)F.O=C(O)C(F)(F)F.c1ccc(OC[C@]23COC[C@H]2CN(C2CCOCC2)C3)nc1 | 115.9
Cn1cc(CN2CC[C@@H]3[C@@H]2CCN3C(=O)Cc2cccc(F)c2)cn1.O=C(O)C(F)(F)F | -1.291
Cc1ccc(N2CCN(C)c3ncccc3C2)nn1.O=C(O)C(F)(F)F | 6.797
O=C(C1CC1)N1CCC2(CC1)CNCCO2 | 0.5147

Compound | Percent Effect [%]
COCCO[C@H]1COCCN(C2CCN(C)CC2)C1 | -1.205
COc1ccc(CN2C[C@H]3CCC[C@@H](CN(C)C4CC4)[C@H]3C2)cn1.O=C(O)C(F)(F)F.O=C(O)C(F)(F)F | 14.86
CN(C)[C@@H]1CN(C(=O)Cc2ccccc2)[C@@H]2CCCO[C@H]12.O=C(O)C(F)(F)F | 100.5
Nc1cnc(-c2cccc3c2CCNC3)cn1 | 7.253
O=C(Nc1ccccc1)[C@H]1CN2CC[C@H]1C[C@@H]2Cn1cc(CCO)nn1 | -5.907
CC(C)N1CCCC(Cc2nccnc2Cl)C1 (configuration not stated) | 102.4
Cc1cnc(N2CC[C@H]3[C@H](C[C@@H](CN(C)C)N3C)C2)nc1.O=C(O)C(F)(F)F.O=C(O)C(F)(F)F.O=C(O)C(F)(F)F | -11.75
O=C(O)C(F)(F)F.c1cnc(N2CCO[C@H]3CN(Cc4csnn4)C[C@H]32)nc1 | -24.49
COc1cccc(C2=CCN(CCN3CCOC3=O)CC2)c1 | 5.556
CC1=NOC2(CCN(Cc3c[nH]c4ccccc34)CC2)C1 | 112.6
COc1ccc2c(ccn2CCN)c1 | -4.94
Cn1nc(-c2cccs2)cc1[C@H]1CN2CC[C@H]1C[C@@H]2CN | -6.528
c1cc(NC2CC3(CCN(Cc4cc[nH]n4)C3)C2)ncn1 (configuration not stated) | -10.13
Cn1cc(CN2CC[C@H]3[C@H]2CC(=O)N3Cc2ccncc2)cn1 | 97.58
Cc1cc(NC2CC3(CCN(Cc4csc(C)n4)C3)C2)ncn1 (configuration not stated) | 114
Cn1cc(C(=O)N2CC[C@@H]3[C@@H]2CCN3Cc2ccncc2)cn1.O=C(O)C(F)(F)F.O=C(O)C(F)(F)F | 8.346
O=C(O)C(F)(F)F.c1cnc(N2CCC3(CCN(CC4CCOC4)C3)CC2)nc1 (configuration not stated) | -13.35
CC(Cc1c(F)cccc1F)NC(=O)CN(CC(N)=O)C(C)C (configuration not stated) | 2.304
O=S1(=O)CCC(n2cc(C3=CCN(CCN4CCCCC4)CC3)cn2)C1 (configuration not stated) | 5.738
O=C(O)C(F)(F)F.c1cnc(NC[C@@H]2CCC[C@@H]3CN(Cc4csnn4)C[C@@H]32)nc1 | 17.75
c1ccc(CNc2ncc(CN3CC[C@H]4CC[C@@H](C3)N4)cn2)cc1 | -14.93
CCc1ccc(CN2CCN(C)c3ncccc3C2)o1.O=C(O)C(F)(F)F.O=C(O)C(F)(F)F | 45.7
NC1(c2nc(-c3ccccc3)cc(=O)[nH]2)CCCCC1 | -11.2
Cc1cc(NC2CC3(CCN(Cc4cscn4)C3)C2)ncn1 (configuration not stated) | 115
CN1Cc2ccccc2NC(=O)C12CCNC2 (configuration not stated) | 111

Compound | Percent Effect [%]
O=C(NCCc1c[nH]cn1)c1ccccc1C1CCNC1 (configuration not stated) | -4.788
COc1ncccc1CN1C[C@H]2CCN(c3ncccn3)C[C@H]2C1.O=C(O)C(F)(F)F | 102
N#Cc1cccc(N2CCOC3(CNCCOC3)C2)n1 (configuration not stated) | -42.42
Cc1nc(C2(NCC(=O)NCc3cccs3)CCCCC2)no1 | 113.6
Cc1nc(C2(NCc3cccc(F)c3F)CCCCC2)no1 | -2.659
CC(=O)N1C[C@H]2CCCC(N3CCN(c4ncccn4)CC3)[C@H]2C1.O=C(O)C(F)(F)F.O=C(O)C(F)(F)F (some centres not stated) | -9.605
O=C(O)C(F)(F)F.O=C(O)C(F)(F)F.O=C(O)C(F)(F)F.c1ccc(CN2CCO[C@H]3[C@H](OCCN4CCCC4)CC[C@@H]32)nc1 | -22.42
Cc1n[nH]c(C)c1CC(=O)N1CCN(C)C2(CCNC(=O)CC2)C1 (configuration not stated) | 2.016
Cc1nc(CN2CCC3(C2)CN(C(=O)c2conc2C)C3)cs1 | 97.08
CC(C)N1[C@H](Cn2cncn2)C[C@@H]2CN(c3ncccn3)CC[C@@H]21.O=C(O)C(F)(F)F | 2.319
CCS(=O)(=O)N1CCc2c(COC)cncc2C1 | 85.06
Cc1oncc1C(=O)N[C@@H]1CN(C2CCC2)C[C@@H]2CCCO[C@@H]21.O=C(O)C(F)(F)F | 88.41
Cl.FC(F)CNc1cnc(C2CCNCC2)cn1 | 73.95
Cc1cc(CN2C[C@H]3CCC[C@@]3(COCc3csc(C)n3)C2)no1.O=C(O)C(F)(F)F | 6.371
OC[C@@H]1CN2CCN(c3ccccn3)C[C@@H]2[C@H]1c1ccccc1 | 91.03
c1ccc(CN2C[C@@H]3OCCN(c4cccnc4)[C@@H]3C2)nc1 | -16.65
CC(=O)NC[C@H]1C[C@@H]2CCN1C[C@@H]2c1cc(-c2cccs2)nn1C | -4.622
COc1ccc(CN2C[C@H]3CCC[C@@H](CN(C)C)[C@H]3C2)cn1.O=C(O)C(F)(F)F.O=C(O)C(F)(F)F | 10.6
O=C1NCC2(CCCN(Cc3ccncc3)C2)Oc2ccccc21 (configuration not stated) | 106
COc1cccc(CN2CCN3C(=O)NC[C@H]3C2)n1 | 7.899
Cc1noc(C)c1CN1C[C@@H]2CCCO[C@@H]2[C@H](NS(C)(=O)=O)C1.O=C(O)C(F)(F)F | -5.766
Cc1cccnc1CC(C)NC1CCSCC1 (configuration not stated) | -10.51
CC(C)S(=O)(=O)N1C[C@@H](c2ccccc2)[C@H]2[C@H]1CCCCCN2C | 189.5
Cc1ccc(N2C[C@@H]3CCCO[C@@H]3[C@H](N3CCCC3)C2)nn1.O=C(O)C(F)(F)F.O=C(O)C(F)(F)F | -4.873
NCC1(c2cccc(C(F)(F)F)c2)CCCCC1 | -7.297

Compound | Percent Effect [%]
CC(C)N1CCCC(Cc2nccnc2Cl)CC1 (configuration not stated) | 83.32
Cc1csc(C2(NCC(O)COC(C)C)CCCC2)n1 (configuration not stated) | -1.656
Cc1cc(C(F)(F)F)nc(N2CCN3CCCC3C2)n1 (configuration not stated) | 105
CN(C[C@@H]1CCC[C@@H]2CN(Cc3cccnc3)C[C@@H]21)C1CC1.O=C(O)C(F)(F)F.O=C(O)C(F)(F)F | 2.908
O=C(O)C(F)(F)F.O=C(O)C(F)(F)F.c1cc(CO[C@H]2CC[C@H]3[C@H]2OCCN3Cc2nccs2)ccn1 | 124.9
O=C(O)C(F)(F)F.O=C(O)C(F)(F)F.O=C1[C@H]2CN(Cc3ccoc3)C[C@H]2CN1Cc1cccnc1 | -13.37
O=C(O)C(F)(F)F.O=C(O)C(F)(F)F.c1cnc(N2CCCC3(CCN(CC4CC4)C3)C2)nc1 (configuration not stated) | -2.531
CC(Cn1cncn1)NCCN1CCc2ccccc21 (configuration not stated) | 1.288
Cc1cc(CN2C[C@@H]3CCCO[C@@H]3[C@H](Nc3ccccn3)C2)no1.O=C(O)C(F)(F)F.O=C(O)C(F)(F)F | 7.146
Fc1cnc(N2CCO[C@H]3CN(CC4CCCC4)C[C@H]32)nc1.O=C(O)C(F)(F)F | -2.844
CN(C)C(=O)c1ccc(-c2cccc3c2CCNC3)cc1 | 85.47
O=C(O)C(F)(F)F.O=C(O)C(F)(F)F.O=C(O)C(F)(F)F.c1cncc(CN2CCO[C@H]3[C@H](OCCN4CCCC4)CC[C@@H]32)c1 | 103
O=C(COc1cccc(F)c1)N1C[C@@H](O)[C@H](N2CCCC2)C1 | -2.251
Cn1cc(CN2C[C@H]3CCC[C@@H](CNc4ncccn4)[C@H]3C2)cn1.O=C(O)C(F)(F)F | 111.9
CC[C@H]1CN2CC[C@H]1C[C@@H]2CNC(=O)Nc1ccc(Br)cc1 | -5.559
O=C(O)C(F)(F)F.c1ccc(NC[C@@H]2CCC[C@@H]3CN(Cc4cccnc4)C[C@@H]32)nc1 | 90.18
CCN1CCN(c2ccc(C(=O)NCCOC)cc2F)CC1 | -17.47
Fc1ccccc1CN1C[C@@H]2OCCN(c3ncccn3)[C@@H]2C1 | 1.64
CNC(=O)CN1CCO[C@H]2CN(CC3CC3)C[C@H]21.O=C(O)C(F)(F)F.O=C(O)C(F)(F)F | 7.624
Cc1noc(C)c1CNCc1ccccc1N(C)C1CCN(C)CC1 | 3.422
Cc1cc(N2CCC(NC(C)Cc3ccsc3)CC2)nc(N)n1 (configuration not stated) | -1.435
Cc1ccccc1C1(CN)CCCCC1 | 0.8163
